Experimental data: PMC7862700, “An all-to-all approach to the identification of sequence-specific readers for epigenetic DNA modifications on cytosine”

Experiments:
Assay in all cases: DAPPL (digital affinity profiling via proximity ligation, sequencing); 10 mM Tris-HCl pH 7.5, 50 mM NaCl, 1 mM DTT, 4% glycerol, room temperature, 30 min; GST-TFs on glutathione beads, 16-mer random dsDNA library, 0.1% formaldehyde crosslink after washing; high values mean tight binding
Conditions in all cases: protein: recombinant; tags: N-terminal GST; dsDNA, one strand shown
[1] = biological target: T1, FLI1 (Homo sapiens, UniProt Q01543 1-452)
T1 sequence: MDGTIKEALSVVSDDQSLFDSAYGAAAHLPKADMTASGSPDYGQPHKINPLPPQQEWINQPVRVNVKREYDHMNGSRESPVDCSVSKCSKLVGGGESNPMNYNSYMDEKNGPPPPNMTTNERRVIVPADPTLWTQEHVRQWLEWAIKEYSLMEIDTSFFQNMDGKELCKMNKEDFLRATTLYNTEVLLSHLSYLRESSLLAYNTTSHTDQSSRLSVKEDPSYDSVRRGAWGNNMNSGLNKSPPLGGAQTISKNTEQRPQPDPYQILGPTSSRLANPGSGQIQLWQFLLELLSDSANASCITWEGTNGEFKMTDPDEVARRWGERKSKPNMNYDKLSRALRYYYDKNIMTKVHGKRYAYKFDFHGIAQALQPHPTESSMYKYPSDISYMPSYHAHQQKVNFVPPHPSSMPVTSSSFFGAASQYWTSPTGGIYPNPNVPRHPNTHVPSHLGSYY
Method in brief: (§1)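 Yeast served to express human transcription factors as GST fusions, which were then captured on glutathione beads and labelled with DNA barcodes. Pooled with a tag-only sample, they were incubated with 200 nmole of a 16-mer random double-stranded DNA library for 30 min at room temperature in Tris/NaCl/DTT/glycerol buffer, washed, crosslinked with 0.1% formaldehyde, ligated by proximity, amplified by PCR and sequenced. Dividing each hexamer's read frequency for a factor by its frequency for the tag-only sample gives the binding signal.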

[2] = biological target: T2, ELK1 (Homo sapiens, UniProt P19419 1-428)
T2 sequence: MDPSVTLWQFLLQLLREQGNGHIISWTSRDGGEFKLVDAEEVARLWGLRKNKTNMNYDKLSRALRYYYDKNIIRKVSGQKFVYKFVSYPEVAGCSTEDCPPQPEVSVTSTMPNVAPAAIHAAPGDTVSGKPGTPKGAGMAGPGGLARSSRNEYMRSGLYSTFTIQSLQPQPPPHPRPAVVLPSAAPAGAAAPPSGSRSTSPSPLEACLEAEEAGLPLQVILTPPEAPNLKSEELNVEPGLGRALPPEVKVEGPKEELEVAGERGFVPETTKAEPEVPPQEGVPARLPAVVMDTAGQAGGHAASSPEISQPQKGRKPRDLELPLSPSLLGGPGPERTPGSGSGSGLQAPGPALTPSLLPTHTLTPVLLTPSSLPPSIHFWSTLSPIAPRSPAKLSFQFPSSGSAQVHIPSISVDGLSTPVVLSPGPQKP
Method in brief: as §1

[3] = biological target: T3, ERG (Homo sapiens, UniProt P11308 1-479)
T3 sequence: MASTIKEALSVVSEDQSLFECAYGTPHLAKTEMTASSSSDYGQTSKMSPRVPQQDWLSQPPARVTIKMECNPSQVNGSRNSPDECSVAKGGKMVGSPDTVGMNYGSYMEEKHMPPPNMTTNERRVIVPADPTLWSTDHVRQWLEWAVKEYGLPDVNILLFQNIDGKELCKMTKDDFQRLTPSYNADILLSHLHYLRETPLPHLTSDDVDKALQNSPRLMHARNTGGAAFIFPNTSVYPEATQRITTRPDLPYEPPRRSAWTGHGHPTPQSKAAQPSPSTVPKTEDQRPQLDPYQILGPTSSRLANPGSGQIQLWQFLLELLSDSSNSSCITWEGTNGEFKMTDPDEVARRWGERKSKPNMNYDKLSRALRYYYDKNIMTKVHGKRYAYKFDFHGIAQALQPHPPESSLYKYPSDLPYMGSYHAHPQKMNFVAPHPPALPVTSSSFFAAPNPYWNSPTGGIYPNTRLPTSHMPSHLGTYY
Method in brief: as §1

[4] = biological target: ELF1 (Homo sapiens, UniProt P32519 1-619)
Method in brief: as §1

[5] = biological target: T4, EHF (Homo sapiens, UniProt Q9NZC4 1-300)
T4 sequence: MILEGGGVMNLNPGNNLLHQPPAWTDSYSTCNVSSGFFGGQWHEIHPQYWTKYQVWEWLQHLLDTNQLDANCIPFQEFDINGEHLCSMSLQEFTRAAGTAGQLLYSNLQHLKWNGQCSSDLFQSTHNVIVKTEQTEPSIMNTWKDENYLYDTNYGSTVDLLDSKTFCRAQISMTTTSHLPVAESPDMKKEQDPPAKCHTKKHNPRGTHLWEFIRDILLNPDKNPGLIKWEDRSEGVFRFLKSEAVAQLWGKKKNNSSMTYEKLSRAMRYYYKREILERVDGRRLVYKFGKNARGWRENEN
Method in brief: as §1

[6] = biological target: SPI1 (Homo sapiens, UniProt P17947 1-270)
Method in brief: as §1

[7] = biological target: SPIB (Homo sapiens, UniProt Q01892 1-262)
Method in brief: as §1

[8] = biological target: T5, ELK3 (Homo sapiens, UniProt P41970 1-407)
T5 sequence: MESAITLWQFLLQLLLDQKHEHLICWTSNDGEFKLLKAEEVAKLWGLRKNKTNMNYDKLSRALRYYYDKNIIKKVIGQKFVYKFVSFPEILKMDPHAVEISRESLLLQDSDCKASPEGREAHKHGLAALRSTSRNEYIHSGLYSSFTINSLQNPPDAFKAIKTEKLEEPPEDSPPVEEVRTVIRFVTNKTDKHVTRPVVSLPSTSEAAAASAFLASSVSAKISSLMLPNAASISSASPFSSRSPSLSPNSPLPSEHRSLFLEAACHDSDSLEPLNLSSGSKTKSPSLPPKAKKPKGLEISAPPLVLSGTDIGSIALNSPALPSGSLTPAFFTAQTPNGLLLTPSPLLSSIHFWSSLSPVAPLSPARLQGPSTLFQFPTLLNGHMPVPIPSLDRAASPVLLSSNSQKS
Method in brief: as §1

[9] = biological target: T6, GABPA (Homo sapiens, UniProt Q06546 1-454)
T6 sequence: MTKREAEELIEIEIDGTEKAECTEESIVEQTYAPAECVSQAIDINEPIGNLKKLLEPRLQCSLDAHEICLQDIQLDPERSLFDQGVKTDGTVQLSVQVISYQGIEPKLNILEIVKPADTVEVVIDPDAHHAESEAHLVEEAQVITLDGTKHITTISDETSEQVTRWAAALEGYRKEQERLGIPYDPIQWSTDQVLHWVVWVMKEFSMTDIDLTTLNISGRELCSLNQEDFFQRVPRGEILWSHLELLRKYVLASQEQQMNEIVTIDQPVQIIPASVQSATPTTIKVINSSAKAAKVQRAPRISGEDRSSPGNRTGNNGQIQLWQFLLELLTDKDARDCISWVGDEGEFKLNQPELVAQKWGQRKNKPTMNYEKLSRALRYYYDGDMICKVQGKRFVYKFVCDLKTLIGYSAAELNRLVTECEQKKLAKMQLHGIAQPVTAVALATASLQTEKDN
Method in brief: as §1

Sequence of ELF1 (P32519 whole entry): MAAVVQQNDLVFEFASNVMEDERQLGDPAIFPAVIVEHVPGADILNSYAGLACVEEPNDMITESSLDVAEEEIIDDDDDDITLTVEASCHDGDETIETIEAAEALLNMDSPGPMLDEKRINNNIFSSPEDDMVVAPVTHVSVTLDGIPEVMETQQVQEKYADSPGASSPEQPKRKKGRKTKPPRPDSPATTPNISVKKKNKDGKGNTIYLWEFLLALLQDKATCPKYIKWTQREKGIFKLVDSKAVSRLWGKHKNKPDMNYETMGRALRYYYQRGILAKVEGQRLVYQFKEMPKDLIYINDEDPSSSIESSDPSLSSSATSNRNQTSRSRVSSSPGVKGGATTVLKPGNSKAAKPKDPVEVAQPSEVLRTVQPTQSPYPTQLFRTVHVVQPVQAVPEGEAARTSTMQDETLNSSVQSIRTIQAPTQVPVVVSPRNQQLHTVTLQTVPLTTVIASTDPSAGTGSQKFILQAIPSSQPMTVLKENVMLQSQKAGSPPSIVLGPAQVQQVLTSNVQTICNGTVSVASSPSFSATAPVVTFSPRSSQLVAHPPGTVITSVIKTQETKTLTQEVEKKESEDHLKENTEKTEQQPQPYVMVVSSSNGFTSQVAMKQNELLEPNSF
Sequence of SPIB (Q01892 whole entry): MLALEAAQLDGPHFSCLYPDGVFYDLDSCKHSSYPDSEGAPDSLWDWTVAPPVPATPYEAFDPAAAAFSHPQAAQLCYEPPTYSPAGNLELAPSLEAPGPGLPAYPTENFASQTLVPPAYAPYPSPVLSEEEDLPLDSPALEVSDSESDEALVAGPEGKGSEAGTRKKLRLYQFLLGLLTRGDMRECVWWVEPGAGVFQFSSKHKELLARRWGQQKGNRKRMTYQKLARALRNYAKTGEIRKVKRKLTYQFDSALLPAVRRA

Sequence	binding signal [1]	binding signal [2]	binding signal [3]	binding signal [4]	binding signal [5]	binding signal [6]	binding signal [7]	binding signal [8]	binding signal [9]
AAGCGA	1.02 fold enrichment (6-mer frequency, TF over GST control)	1.02 fold enrichment (6-mer frequency, TF over GST control)	1.11 fold enrichment (6-mer frequency, TF over GST control)	1.06 fold enrichment (6-mer frequency, TF over GST control)	1.19 fold enrichment (6-mer frequency, TF over GST control)	1.07 fold enrichment (6-mer frequency, TF over GST control)	1 fold enrichment (6-mer frequency, TF over GST control)	1.07 fold enrichment (6-mer frequency, TF over GST control)	–
TTCGCG	1.13 fold enrichment (6-mer frequency, TF over GST control)	1.07 fold enrichment (6-mer frequency, TF over GST control)	1.08 fold enrichment (6-mer frequency, TF over GST control)	1.14 fold enrichment (6-mer frequency, TF over GST control)	1.21 fold enrichment (6-mer frequency, TF over GST control)	1.18 fold enrichment (6-mer frequency, TF over GST control)	1.14 fold enrichment (6-mer frequency, TF over GST control)	1.15 fold enrichment (6-mer frequency, TF over GST control)	–
TCACAG	1.09 fold enrichment (6-mer frequency, TF over GST control)	1.15 fold enrichment (6-mer frequency, TF over GST control)	–	1.06 fold enrichment (6-mer frequency, TF over GST control)	1.02 fold enrichment (6-mer frequency, TF over GST control)	–	1.09 fold enrichment (6-mer frequency, TF over GST control)	1.01 fold enrichment (6-mer frequency, TF over GST control)	1.1 fold enrichment (6-mer frequency, TF over GST control)
TAGTGC	1.05 fold enrichment (6-mer frequency, TF over GST control)	1.02 fold enrichment (6-mer frequency, TF over GST control)	–	1.1 fold enrichment (6-mer frequency, TF over GST control)	–	1.05 fold enrichment (6-mer frequency, TF over GST control)	1.03 fold enrichment (6-mer frequency, TF over GST control)	1.07 fold enrichment (6-mer frequency, TF over GST control)	1.12 fold enrichment (6-mer frequency, TF over GST control)
AAAGGT	1.1 fold enrichment (6-mer frequency, TF over GST control)	1.06 fold enrichment (6-mer frequency, TF over GST control)	–	1.07 fold enrichment (6-mer frequency, TF over GST control)	1.06 fold enrichment (6-mer frequency, TF over GST control)	1.01 fold enrichment (6-mer frequency, TF over GST control)	1.02 fold enrichment (6-mer frequency, TF over GST control)	1.05 fold enrichment (6-mer frequency, TF over GST control)	1.1 fold enrichment (6-mer frequency, TF over GST control)
GGAACA	1.06 fold enrichment (6-mer frequency, TF over GST control)	1.09 fold enrichment (6-mer frequency, TF over GST control)	1.16 fold enrichment (6-mer frequency, TF over GST control)	1.02 fold enrichment (6-mer frequency, TF over GST control)	1.12 fold enrichment (6-mer frequency, TF over GST control)	1.15 fold enrichment (6-mer frequency, TF over GST control)	1.18 fold enrichment (6-mer frequency, TF over GST control)	1.12 fold enrichment (6-mer frequency, TF over GST control)	–
CTGCAG	1.13 fold enrichment (6-mer frequency, TF over GST control)	1.1 fold enrichment (6-mer frequency, TF over GST control)	–	1.08 fold enrichment (6-mer frequency, TF over GST control)	1.18 fold enrichment (6-mer frequency, TF over GST control)	1.14 fold enrichment (6-mer frequency, TF over GST control)	1.08 fold enrichment (6-mer frequency, TF over GST control)	1.05 fold enrichment (6-mer frequency, TF over GST control)	1.16 fold enrichment (6-mer frequency, TF over GST control)
GCTGAC	1.17 fold enrichment (6-mer frequency, TF over GST control)	1.1 fold enrichment (6-mer frequency, TF over GST control)	–	1.16 fold enrichment (6-mer frequency, TF over GST control)	1.21 fold enrichment (6-mer frequency, TF over GST control)	1.04 fold enrichment (6-mer frequency, TF over GST control)	1.12 fold enrichment (6-mer frequency, TF over GST control)	1.13 fold enrichment (6-mer frequency, TF over GST control)	1.04 fold enrichment (6-mer frequency, TF over GST control)
TACAAG	1.06 fold enrichment (6-mer frequency, TF over GST control)	1.03 fold enrichment (6-mer frequency, TF over GST control)	1.04 fold enrichment (6-mer frequency, TF over GST control)	1.06 fold enrichment (6-mer frequency, TF over GST control)	1.09 fold enrichment (6-mer frequency, TF over GST control)	–	–	1.04 fold enrichment (6-mer frequency, TF over GST control)	–
GAATTA	1.09 fold enrichment (6-mer frequency, TF over GST control)	1.05 fold enrichment (6-mer frequency, TF over GST control)	1.01 fold enrichment (6-mer frequency, TF over GST control)	1.04 fold enrichment (6-mer frequency, TF over GST control)	1.12 fold enrichment (6-mer frequency, TF over GST control)	1.07 fold enrichment (6-mer frequency, TF over GST control)	1.02 fold enrichment (6-mer frequency, TF over GST control)	1.12 fold enrichment (6-mer frequency, TF over GST control)	–
CCGGTC	1.17 fold enrichment (6-mer frequency, TF over GST control)	1.18 fold enrichment (6-mer frequency, TF over GST control)	1.3 fold enrichment (6-mer frequency, TF over GST control)	1.14 fold enrichment (6-mer frequency, TF over GST control)	1.1 fold enrichment (6-mer frequency, TF over GST control)	1.01 fold enrichment (6-mer frequency, TF over GST control)	1.08 fold enrichment (6-mer frequency, TF over GST control)	1.18 fold enrichment (6-mer frequency, TF over GST control)	–
TGATCA	1.04 fold enrichment (6-mer frequency, TF over GST control)	1.05 fold enrichment (6-mer frequency, TF over GST control)	–	1.07 fold enrichment (6-mer frequency, TF over GST control)	1.08 fold enrichment (6-mer frequency, TF over GST control)	1.02 fold enrichment (6-mer frequency, TF over GST control)	–	1.18 fold enrichment (6-mer frequency, TF over GST control)	1.03 fold enrichment (6-mer frequency, TF over GST control)
AAGCCC	1.04 fold enrichment (6-mer frequency, TF over GST control)	1.07 fold enrichment (6-mer frequency, TF over GST control)	–	1.08 fold enrichment (6-mer frequency, TF over GST control)	–	1.04 fold enrichment (6-mer frequency, TF over GST control)	1.07 fold enrichment (6-mer frequency, TF over GST control)	–	1.11 fold enrichment (6-mer frequency, TF over GST control)
